According to PubChem BioAssay (NCATS):
Results filed as inconclusive are left out. Active and inactive are the calls of the source. Calls come from the whole dose curve; as a rule, active = well fitted curve in either direction with a large enough effect (not every such curve was filed as active); inconclusive = small, poorly fitted or top-dose-only effect, or another doubt; inactive = flat fitted curve, though single readings scatter.

The compounds below were run against Mitogen-activated protein kinase 10 (Mus musculus) (UniProt Q61831) (assay: JNK3 AlphaScreen Assay (AID 530;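 note: kinase came from lysate of stimulated human HepG2 cells; signal reports phosphorylation of biotinylated GST-cJun 1-79 at Ser73 with 10 µM ATP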)). Details: JNK3 lysate, c-Jun phosphorylation; series mostly up to 57.1 µM.
In short: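 Activity was read by AlphaScreen after JNK3-containing HepG2 lysate (cytokine pre-activated) phosphorylated biotinylated GST-cJun with 10 uM ATP at room temperature. Phospho-Ser73 cJun antibody with Protein-A acceptor beads provided detection.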

outcome, inactive:
COC(=O)N1CCC2(CC1)CCN(c1ccccc1)CC2, CS(=O)(=O)N1CCC2(CC1)CN(Cc1cc(C(F)(F)F)cc(C(F)(F)F)c1)C2, N#Cc1ccc(CN2CCCC3(CCN(C(=O)c4cccc(F)c4)CC3)C2)cc1, COc1ccc(NC(=O)N2CC3(CCN(C(C)=O)CC3)C2)cc1, N#Cc1cccc(NC(=O)N2CCC3(CC2)CCN(C(=O)c2csnn2)CC3)c1, COc1ccccc1CN1CCC2(CC1)CCN(C(C)=O)CC2, Cc1noc(C)c1C(=O)N1CCC2(CCN(C(=O)Nc3ccccc3)CC2)CC1, COC(=O)N1CCC[C@@]2(CCN(C(c3ccccc3)c3ccccc3)C2)C1, CC(C)CN1CC[C@@]2(CCCN(C(=O)c3cnccn3)C2)C1, O=C(c1csnn1)N1CCC[C@@]2(CCN(Cc3nccs3)C2)C1, O=C(c1ccco1)N1CCC2(CC1)CN(Cc1cc(C(F)(F)F)cc(C(F)(F)F)c1)C2, CC(C)NC(=O)N1CC[C@@]2(CCCN(C(=O)c3cc(C(F)(F)F)cc(C(F)(F)F)c3)C2)C1, COCC(=O)N1CCC[C@@]2(CCN(Cc3ccccc3OC)C2)C1, COc1ccccc1CN1CCCC2(CCN(S(C)(=O)=O)CC2)C1, O=C(c1cc(C(F)(F)F)cc(C(F)(F)F)c1)N1CCC[C@@]2(CCN(Cc3ccncc3)C2)C1, Cc1cccc(CNc2ncnc3ccc(-c4cccc(C#N)c4)cc23)c1, CC(=O)N1CCC2(CC1)CN(c1ccccc1)C2
